High-throughput results from PubChem.
LGR2 antag – Drosophila LGR2 receptor signaling inhibition; HEK293 LGR2, CRE-luciferase, bursicon-stimulated, 4 h; inhibition, % at 9.99 µM; 0.35% of 380,000 active; AID 720647;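 active = drop in luminescence signal, shown as inhibition above about 50% in the replicate tests, limit read from the data, passing the limit was not always enough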;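 note: agonist challenge used bursicon conditioned medium at about half maximal strength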
KKLEB cytotox – CF airway cell cytotoxicity counter-screen | AID 602141 | KKLEB CF airway cells viability, ATPlite luminescence, overnight; hits give low values; cells stimulated with P. aeruginosa culture filtrate | 0.36% of 360,000 active | activity change (cytotoxicity), % at 5 µM;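 active = corrected activity change at or below -50% at 5 µM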
EWS-Fli block – EWS/Fli transcriptional activity inhibition; inhibition, % at 12.6 µM; 0.67% of 350,000 active; A673 NR0B1-luciferase reporter, viability-normalised;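 active = mean inhibition of at least 50% after viability correction, with every replicate also passing that limit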;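 note: firefly luciferase signal divided by Alamar Blue viability fluorescence both relative to DMSO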
TWEAK-Fn14 inh – TWEAK-Fn14 signaling inhibition; TWEAK-stimulated Fn14 reporter cells, luciferase luminescence, 8 h; 2% of 360,000 active; inhibition, % at 10 µM; in the data active = inhibition above about 50%
TROY NFkB inh – inhibitors of TROY-dependent NF-kB signaling; Q293 LMP1-TROYcd NF-kB luciferase reporter, 4 h; inhibition, % at 10 µM; 0.98% of 360,000 active; AID 1347056;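 active = compounds whose plate-normalised and pattern-corrected inhibition of the luciferase reporter signal at the single screening dose is 50% or more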
CF NFkB block – cystic fibrosis NF-kB activation inhibition; inhibition, % at 5 µM; 0.86% of 360,000 active; KKLEB NF-kB-GFP reporter, PAF-induced, GFP fluorescence overnight;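 active = at least 50% inhibition at 5 µM, scaled per plate between neutral and stimulator controls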;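 note: PAF is a Pseudomonas aeruginosa culture filtrate used as stimulus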
Numbers stand for hits; - = inactive; . = no result given. The list is not random: actives were taken first. Their share in the collection is about 2.6%.

SMILES	LGR2 antag	KKLEB cytotox	EWS-Fli block	TWEAK-Fn14 inh	TROY NFkB inh	CF NFkB block
CCOC(=O)NC1CCc2cc(OC)c(OC)c(OC)c2-c2ccc(SC)c(=O)cc21 (stereo not given)	-	-	-	-	-	-
COc1ccc(Nc2ncc(C(=O)N3CCC(C(N)=O)CC3)c3ccccc23)cc1	.	-	.	-	-	-
CC1=NOC(=O)/C1=C\c1ccc(-c2ccc(Br)cc2)o1	.	-	-	64	73	-
CCOc1ccc(C(=O)Nc2cc(-c3nc4ccccc4[nH]3)ccc2C)cc1[N+](=O)[O-]	.	-	.	-	-	-
CN(C)C(=O)C[C@@H]1CC[C@@H]2[C@@H](COc3ccc(NC(=O)C4CC4)cc3C(=O)N2C)O1	-	.	-	.	.	.
C=CCn1c(C)cc(C(=O)CSc2nc3ccccc3c(=O)[nH]2)c1C	.	-	.	-	-	-
O=C(c1ccccn1)N1CC(=O)N2[C@H](C1)[C@@H](c1ccc(-c3cccc(F)c3)cc1)[C@@H]2CO	-	.	-	.	.	.
COc1ccc(-c2cc(C3CCN(c4ccc(C(C)=O)cc4[N+](=O)[O-])CC3)[nH]n2)cc1	.	-	.	71.3	73.5	-
O=Nc1c(O)n(Cc2ccccc2)c2ccccc12	-	-	-	-	-	-
N/C(=N\OC(=O)c1ccc2ccccc2c1)c1ccccn1	97	-68	80	96	86	-
O=C(Cc1cc(=O)[nH][nH]1)N/N=C/C=C/c1ccccc1	-	-	.	62	-	-
COc1cc(O)cc(O)c1C(=O)/C=C/c1ccccc1	.	-	-	78	-	52
CN(C)C(=O)C[C@H]1CC[C@H]2[C@@H](COC[C@@H](O)CN2Cc2nccs2)O1	-	.	-	.	.	.
COc1ccccc1NS(=O)(=O)c1cc([N+](=O)[O-])ccc1N/N=C/c1c[nH]c2ccccc12	.	-	.	55.6	52.4	-
CC(=O)N1[C@H](CO)[C@H](c2ccccc2)[C@H]1CNC(=O)c1ccncc1	-	.	.	.	.	.
COc1ccc(C)cc1Nc1n[n+](-c2ccccc2)c(-c2cc(OC)c(OC)cc2Br)s1	-	-	-	-	-	-
O=C(N/N=C/c1ccc(Cl)c([N+](=O)[O-])c1)c1cc(-c2ccc3c4c(cccc24)CC3)n[nH]1	-	-	-	64	-	-
CN1C(=O)c2cc(NC(=O)c3ccccc3)ccc2OC[C@@H]2O[C@@H](CC(=O)NCC3CC3)CC[C@H]21	-	.	-	.	.	.
COCCn1c(C)cc(C(=O)CSc2nc3ccccc3c(=O)[nH]2)c1C	.	-	.	69.2	-	-
CCCn1c(N)c(C(=O)CSc2nc3ccccc3c(=O)n2Cc2ccccc2)c(=O)[nH]c1=O	-	-	-	-	-	-
CC(C)NC(=O)CN1C(=O)c2ccccc2S1(=O)=O	-	-	-	-	-	-
Cc1noc(C)c1NC(=O)Nc1cccc2c1O[C@@H](CN(C)Cc1ccccc1)[C@H](C)CN([C@H](C)CO)C2=O	-	.	-	.	.	.
Cc1ccc(Nc2nc(N)nc(CCl)n2)cc1	-	-	71	-	-	-
O=C(CC[C@H]1O[C@@H](n2ccc(=O)[nH]c2=O)[C@H](O)[C@@H]1O)N[C@H](Cc1ccccc1)C(=O)NCC1CCCCC1	-	-	-	-	-	-
COc1ccc(CN(C)C[C@@H]2OCCCC[C@H](C)Oc3ccc(NC(=O)Nc4ccc(C(F)(F)F)cc4)cc3C(=O)N([C@@H](C)CO)C[C@@H]2C)cc1	.	.	83	.	.	.
SMILES	LGR2 antag	KKLEB cytotox	EWS-Fli block	TWEAK-Fn14 inh	TROY NFkB inh	CF NFkB block
COc1cccc(Nc2nc(N)nc(CCl)n2)c1	-	-	58.6	-	-	-
CC(C)Oc1cc(F)ccc1-c1cc(C(=O)Nc2cccc(C(F)(F)F)c2)[nH]n1	-	-	-	70	55	-
C[C@@H]1CN([C@@H](C)CO)C(=O)c2cccc(N(C)C)c2O[C@@H]1CN(C)S(=O)(=O)c1ccc(Cl)cc1	-	.	-	.	.	.
O=C(c1nn2c(C(F)(F)F)cc(-c3cccs3)nc2c1Cl)N1CCCc2ccccc21	-	-	.	54.2	-	-
CN(C)c1ccc2c(c1)[C@@H]1C[C@@H](CC(=O)N3CCc4ccccc4C3)O[C@@H](CO)[C@@H]1O2	-	.	-	.	.	.
Cc1ccc(-c2nnc(NCc3nc4ccccc4[nH]3)c3ccccc23)cc1S(=O)(=O)N(C)C	58	-	-	55	52	-
CC1CCC/C(=C(\C#N)c2nc(-c3cc4ccccc4oc3=O)cs2)C1 (stereo not given)	-	-	.	63.8	65.8	-
Cc1ccc(S(=O)(=O)Cc2ccc(C(=O)NCCCN3CCN(C)CC3)o2)cc1	.	-	.	84	76	-
CC(=O)Nc1ccc(NS(=O)(=O)c2cc(-c3cnc(C4CC4)o3)ccc2C)cc1	-	-	-	-	-	-
COCC(=O)N(C)C[C@@H]1Oc2cc(-c3cccnc3)ccc2S(=O)(=O)N([C@@H](C)CO)C[C@H]1C	-	.	-	.	.	.
Cc1ccc(Cl)c(NC(=O)COC(=O)c2ccccc2C(=O)c2ccc(Cl)c([N+](=O)[O-])c2)c1Cl	-	-99.0	.	100.2	64.7	94.5
CCOC(=O)C(C)(C)N(Cc1ccc(C)cc1)S(=O)(=O)c1ccc(Cl)c([N+](=O)[O-])c1	.	-	73	60	-	-
O=C(NNc1c2ccccc2nc2ccccc12)c1ccccc1O	-	-	-	-	54	-
CNC[C@@H]1OCCCC[C@H](C)Oc2ccc(NC(=O)C3CCCCC3)cc2C(=O)N([C@@H](C)CO)C[C@@H]1C	-	.	-	.	.	.
CCC(=O)Nc1ccc2c(c1)C(=O)N(C)[C@H]1CC[C@H](CC(=O)N3CCCCC3)O[C@@H]1CO2	-	.	-	.	.	.
COc1cc(/C=N/NC(=O)c2nnn(-c3nonc3N)c2C(C)C)ccc1OCc1ccc(F)cc1	-	-	-	76	-	-
Cc1nn(CCc2nn[nH]n2)c2nc(-c3ccccc3)cc(C(F)(F)F)c12	.	-	-	-	-	-
COC(=O)[C@]12CCCCC=C1N(Cc1cccc3ccccc13)C(=O)[C@H](CC(=O)NCc1ccc(OC)c(OC)c1)C2	89	.	-	97	63	.
Cc1nn(C(C)C(=O)N2CCc3ccccc3C2)c(=O)c2cc3occc3n12 (stereo not given)	.	-	.	-	-	-
Cc1cccc(C)c1OCC(O)CN1CCC(CN2C(=O)c3cccc4cccc(c34)C2=O)CC1 (stereo not given)	.	-	.	61.5	-	-
Cc1ccc(S(=O)(=O)Nc2ccc3c(c2)C(=O)N([C@@H](C)CO)C[C@H](C)[C@H](CN(C)Cc2ccc(C(F)(F)F)cc2)OCCCC[C@@H](C)O3)cc1	-	.	-	.	.	.
OC(c1cc(C(F)(F)F)nc2c(C(F)(F)F)cccc12)C1CCCCN1 (stereo not given)	70	-	59	-	-	-
Cc1ccc(S(=O)(=O)c2c(N)n(CCCN(C)C)c3nc4ccccc4nc23)cc1	.	-	-	-	-	-
O=C(Nc1ccccc1F)N[C@H]1CC[C@H](CC(=O)N2CCCCC2)O[C@@H]1CO	-	.	-	.	.	.
CC(=C\c1ccccc1)/C=C1/SC(=S)N(CCCC(=O)O)C1=O	-	-	-	-	59.5	-
